Data from the supplement of paper PMC3334620.
In all, about 33,000 sequences were measured (“E-score (-0.5 to 0.5)”: median about -0.016, highest 2% from about 0.3 on). The full list was thinned out, with the highest values kept by preference.

Each sequence was assayed against T1, Yer184c (UniProt P39961) (assay: PBM E-score (8-mer binding enrichment) (E-score (-0.5 to 0.5)); higher = stronger / more preferred TF binding). Conditions: protein concentration: 100 nM; construct: GST-full length.
T1 sequence: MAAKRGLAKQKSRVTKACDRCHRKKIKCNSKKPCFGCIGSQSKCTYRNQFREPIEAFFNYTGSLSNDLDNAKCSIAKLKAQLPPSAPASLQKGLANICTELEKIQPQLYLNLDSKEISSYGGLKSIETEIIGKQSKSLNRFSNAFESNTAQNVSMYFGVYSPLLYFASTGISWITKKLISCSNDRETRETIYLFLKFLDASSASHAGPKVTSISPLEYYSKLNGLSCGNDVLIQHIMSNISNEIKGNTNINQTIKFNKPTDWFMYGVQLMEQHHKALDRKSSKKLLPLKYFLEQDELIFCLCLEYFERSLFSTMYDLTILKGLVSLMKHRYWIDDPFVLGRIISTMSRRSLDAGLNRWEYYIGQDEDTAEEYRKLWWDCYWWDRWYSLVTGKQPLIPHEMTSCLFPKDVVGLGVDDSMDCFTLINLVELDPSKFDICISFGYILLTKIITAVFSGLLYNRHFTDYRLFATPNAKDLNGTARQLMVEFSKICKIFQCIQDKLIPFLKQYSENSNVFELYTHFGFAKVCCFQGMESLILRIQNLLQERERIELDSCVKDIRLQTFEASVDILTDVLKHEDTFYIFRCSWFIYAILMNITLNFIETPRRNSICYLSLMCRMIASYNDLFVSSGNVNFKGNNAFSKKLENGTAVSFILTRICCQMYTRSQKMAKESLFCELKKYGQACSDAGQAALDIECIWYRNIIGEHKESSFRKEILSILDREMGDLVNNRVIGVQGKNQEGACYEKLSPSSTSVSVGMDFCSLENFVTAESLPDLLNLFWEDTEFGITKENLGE
Outline: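 Using PURExpress in vitro transcription/translation, GST-tagged yeast transcription factors were made in full-length or DNA-binding-domain form. These were applied at about 100-200 nM to double-stranded universal all-10-mer Agilent arrays, and bound protein was detected with fluorescent anti-GST. Scans were normalised with masliner before the Universal PBM Analysis Suite assigned E-scores to ungapped eight-base words pooled with their reverse complements.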

| Sequence | PBM E-score |
| --- | --- |
| CATCTCGG | 0.272 |
| ACCGGAAA | 0.376 |
| AACGGATC | 0.306 |
| ATCAGCAG | 0.0226 |
| CCGCAAAC | 0.144 |
| CTTTCCGC | 0.187 |
| ACCCGGAT | 0.185 |
| CTCCGAGC | 0.271 |
| ACCCGGAC | 0.055 |
| CCACGGAC | -0.00729 |
| AGAGATAC | -0.0106 |
| CTTCCCGA | 0.148 |
| TGGTAAAA | 0.203 |
| GAGGCTGA | -0.172 |
| AATCGGAG | 0.216 |
| AACAATAA | 0.255 |
| AAATATGC | 0.0299 |
| CAAATACG | -0.00546 |
| TCGGGTAA | 0.0925 |
| GCCGGAGC | 0.238 |
| CGGTACCC | -0.0697 |
| ATCCCATC | -0.19 |

| Sequence | PBM E-score |
| --- | --- |
| AGTTTCCA | 0.111 |
| AATTCCGC | 0.208 |
| ATTCCATA | 0.147 |
| GTAATTAA | 0.143 |
| CTATATAG | -0.109 |
| ACCGAGAC | 0.0458 |
| CATAATAA | 0.0808 |
| AAAACTTA | 0.245 |
| ATTGGTGG | -0.0975 |
| AGGAACCG | 0.179 |
| TCCGAGCA | 0.329 |
| CGGCACTC | 0.124 |
| GTGATAAA | 0.179 |
| ATTTGGCA | 0.0517 |
| GATAAAAA | 0.29 |
| AAGATTAT | 0.106 |
| CAACCGAA | 0.258 |
| GAGGGAGC | -0.277 |
| TAGCGAGA | 0.00559 |
| ATAGTGCA | 0.104 |
| AGGACCTG | -0.174 |
| CTTCAAGA | 0.171 |

| Sequence | PBM E-score |
| --- | --- |
| AGAAAACT | 0.0223 |
| AATCCGGC | 0.3 |
| TCTATGCA | 0.0433 |
| ACCACGAT | -0.0131 |
| ATCACGGC | 0.197 |
| GGCCGAGA | 0.348 |
| ACGGCTAA | 0.233 |
| ATCACGGA | 0.307 |
| ATTTTCCC | 0.00872 |
| AGGGAAAT | -0.166 |
| AGTCCGAC | -0.14 |
| AGTAATAC | 0.106 |
| CACCCGTG | -0.169 |
| ACGGCATC | 0.0862 |
| CCGGCCCG | 0.386 |
| ACTTCGGA | 0.337 |
| ATATTAAA | 0.368 |
| ATTCTGCC | 0.201 |
| GAGTTGAC | -0.0176 |
| CATTTCGC | 0.0218 |
| GCCGGTAA | 0.346 |
| ACGTTAGT | -0.0893 |

| Sequence | PBM E-score |
| --- | --- |
| AGTCCCAT | -0.173 |
| CCTACCAA | 0.0704 |
| AAACCCCG | 0.0829 |
| CCGGATCC | 0.372 |
| ACGGAATC | 0.301 |
| AGCGGCCG | 0.315 |
| AAGCGCCG | 0.373 |
| ACTCATTA | -0.0725 |
| TACCAAAA | 0.0716 |
| GACGGATC | 0.115 |
| TGGGAAAA | -0.0424 |
| ACGTGCCG | 0.233 |
| CCGGCATC | 0.322 |
| GTATCCGA | 0.304 |
| TTGATAAA | 0.329 |
| ACCGGATC | 0.229 |
| CCTTCGGC | 0.219 |
| AAGGCCGT | 0.156 |
| GGGTCTAC | -0.06 |
| GCACGGAA | 0.159 |
